This note sets out measurements from PubChem BioAssay AID1159506 (National Center for Advancing Translational Sciences (NCATS), 2015).

Whole data set: some 59,000 sequences, median the read-out near -0.00055, cut for the lowest 2% near -2. Many of the other results were omitted from the sample, so the lowest values are more common in it than they were.

A short description of this test: Identification of proteins required for the processing of the EWS-FLI1 nascent transcript.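 Note: robust z of luciferase light less the median z of siRNAs with the same seed.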 Conditions: TC32 Ewing sarcoma NR0B1-luc vs CMV-luc (EWS-FLI1 target promoter against control promoter), 48 h; screened at 20 nM (by protocol). The essentials: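 Genome-wide siRNA screen (Ambion v4.1, three siRNAs per gene, 20 nM final, RNAiMax) in Ewing sarcoma TC32 cells carrying NR0B1-promoter or CMV-promoter luciferase; OneGlo luciferase read 48 h post-transfection. Data normalized, z-score-MAD transformed and seed-adjusted.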
UUCCAGUAUGCUGAUUUCC against SLC8B1 displayed a seed-corrected z-score of -2.95.
Sequence UUUCUGUUCUUACAGGUGG against SRSF5 gave a seed-corrected z-score of -1.33.
To UCUCAGGAUAGGAACCACC against SPRR2G belongs -0.114; to AUCGUCCCAGUAAAUGUCC against BEST3, -0.819; to UUUGAGUACUCCAAGAUGU against C20orf96, 0.627.
To UGCAUGACAAACAAAUUCC against GATAD1 belongs 0.136; to UUUGGUGCACGUAACUUGG against C6orf203, -2.05.
The result for UCUGCGUACUCAUCCAUCC against GALNT10 reads 0.408.
On to UAUUUGACUAGGCGACUUC against NET1, for which the seed-corrected z-score is -2.17.
As to UCAAUUCUGAGCUUCGGUC against SPATA13, the seed-corrected z-score was 0.999.
The result for UAUCUUGACCAAAUAAACC against MPC2 reads 0.235.
The result for AUAGCGAUUAUUCUCACAG against PDHA1 reads 0.0331; that for UCUGCGAUCAGUACCACUG against RBBP4, 0.278; that for UUCUUGAUCAUCAUUCACC against SLC7A6OS, 0.569.
The sequence UUCCCUUUCACGUCCAUGU against WFIKKN2 returned a seed-corrected z-score of -0.0396.
To UUCGUCCUUAUGCUCUUUC against HOXA7 belongs 0.383.
To UGAGCAUCCAUGCUGGGUA against ZNF688 belongs 0.0175; to UCCUGCUACAUUUACAUCG against FERMT1, -3.31.
The result for UAUGUGCUUACUAGGGUCA against SSR3 reads -0.244.
UGUUCAACGAGGGUAUAGC against ZNF416 displayed a seed-corrected z-score of 0.828.
The result for UACAGUCAAAGCUCCGUUC against GFI1 reads 1.42; that for UCAGGUUUAAGAGGUAUGC against TRAM2, 0.485.
The result for UUUCUAACAUAGGAUGCCG against PRKAR1A reads -0.515.
As to UUCUAAGAAAGCGAGCUGC against EID2B, the seed-corrected z-score was found to be -0.614.
Consider UUCUUAUCAGCAGCUAGUC against CKAP5, for which the seed-corrected z-score was -2.74.
To GGAUUUGCAGCGCAAAGCC against LYPD1 belongs -0.365; to UCGUUUCAAAGGGCUGUGG against SAMD4A, -2.94; to AAUGCUCUCAGUUGAGAUG against C19orf44, -0.0313.
In turn, UUCUGGUAGAAGCAUUUCC against ZNF25 showed a seed-corrected z-score of -1.93.
On to UCUGGGUUGAGGUCUACGA against LGALSL, for which the seed-corrected z-score was 1.22.
Sequence UUAGCUGCUAGAAACAAGG against CCNT1 showed a seed-corrected z-score of -2.99.
Regarding UCUGAUCUCACGGAUGAAG against RASEF, the seed-corrected z-score was 0.117.
In the case of UUGGUAGGCAUCGUAGUAG against CLDN2, the seed-corrected z-score was 0.894.
The result for UUUCAGCUUCUUGUACUGG against ROCK1P1 reads -2.99.
To AAAUAGGCAAGGAAUCUUG against LARP1BP1 belongs -1.48; to UGAGGAUAAAGCGAAGAGC against VARS2, 0.0595.
UGUAGUAAUGUGAUUUUCC against CTBP2 showed a seed-corrected z-score of 1.22.
To UCUGUUACAAUUGUUCCAC against ETF1 belongs -0.812; to UACGCGGGCAAACUUCUCC against LRRC14, 0.0562; to UUAGUCUCAGCAUCGGCUC against KIAA1210, -0.103.
The result for UAACGUAUAGCUACAACUC against MED23 reads 0.49.
The result for UUCUUUCCGAUGAUACUGC against PCBP2 reads -3.36.
UUGUUCCUCAGGUCAAGUG against GAB2: the seed-corrected z-score was 1.13.
The result for UUUGGAGCCGAAAGCAUUG against TBX4 reads -0.381; that for AACUGUUCCAUCGACUUGG against RASAL1, -0.492.
Take AACUGAUUAAAAUCAGAGG against PIGG: the seed-corrected z-score is 0.269.
To UGAUGUACAGCUGAGGACC against ELMO2 belongs -2.32; to AACCUGAUAAUAACCAGAU against FAM96A, 0.457.
The sequence UACUCUUAAAGUGAUGUUA against PPP1R1C yielded a seed-corrected z-score of 0.297.
The result for UUCUGCAUAAGUAGUUUUC against INIP reads -2.13; that for AAAGCCAGGAGUUCCGCUG against GNG8, -0.7.
The result for UCUUCUUCCAGUAUAAGGC against KITLG reads 0.53; that for AUGGUCUUCACUCUUGUGC against CCR9, -3.14; that for UGCUGAAUAGGUCCAAUCC against HERPUD1, -1.46.
The sequence UAUGAAUCCAGAUUGAACU against CXCL1 gave a seed-corrected z-score of 0.898.
UCAGGUUCUUCCGUAGCUG against PHF21A had a seed-corrected z-score of -0.312.
The result for UUGGGUAGUAGCAUAGCCU against SYNC reads -2.19.
The sequence UUGGUAUCGAUUUUCUACC against ATRN came in with a seed-corrected z-score of -0.607.
UAUGGAAUAAGUUGCUCGA against MED30 came in with a seed-corrected z-score of -0.0259.
To UAUCUUAUUUCAUCGUUUC against PTGS1 belongs -0.545.
In the case of ACCUUUUUCACUUCUACAC against 2-Mar, the seed-corrected z-score turned out to be -0.43.
UUUCUGGUGACCCUUUUUC against TSG101 returned a seed-corrected z-score of -0.683.
To UGAUGUUUCGCAGGCACCG against CRHR1 belongs 0.0226.
In the case of AGACUGAGCAGUAGGACUC against SLC35E4, the seed-corrected z-score is -2.41.
To UUCGUUAGUUGUUCUAGGC against RB1CC1 belongs -2.96.
To UUAUGUUUUCCUACUCCAC against TCEAL1 belongs -2.4; to UUUCAUCUCCAUCCGGUAG against JPH3, -0.755.
To AUAUUUAUUGGGCAGUGGA against PYDC1 belongs -0.518; to UAACGAUACAUUUGCUUGG against SGIP1, 0.118.
As for UUUAUUAUGAUCUUCCGAG against PIP, the seed-corrected z-score was determined as 0.162.
The result for UAUUAUCAAUGGUCCAGGG against AAGAB reads 0.496.
To UUCGUUAAGCAAACACUCG against ADAMTS9 belongs 0.367; to UUUUCCUUAAUUAACGGCA against DTYMK, -0.22.
On to UAGGGUACAUCGUAGGGAG against MYO15A, for which the seed-corrected z-score came out at -0.369.
The result for UCUACUGUCAUUGAGACCA against SNRPB reads -2.67.
The result for UUCGUGUUUUGAAUCUUGG against B4GALT2 reads 1.23; that for AACGAAAUAAAAGCUGUCC against CFAP69, -0.411; that for UUAGAUUUCUCCCUCGGUG against ZNF136, -0.576.
The result for UAGACUACCGGCUUCUUGC against CTRC reads -0.112.
In turn, UAGCUGUGAACAGUACCCG against MPL yielded a seed-corrected z-score of -2.07.
For UGCGCGAUGAUGAGUACCG against ABCB9, the seed-corrected z-score turned out to be 0.705.
To GCUUGCACGACUCACAGAC against DEFB105A belongs 1.34; to UGUGCACUAAUGCGAAUCG against MYO5C, -0.13.
UGCUUGUCUAAGCCUUUGG against RPS12P9: the seed-corrected z-score was -2.08.
UACUAGAUGUGGUGCAUCC against RPS6KA3 yielded a seed-corrected z-score of 0.496.
The result for UUGAACUAAACAUAUCAGC against TAB3 reads 1.2.
In the case of UCCGGUUUAUAUUUGGUGC against EPSTI1, the seed-corrected z-score was -0.285.
Regarding UAAGUAGAUGGAGGACACC against MRGPRF, the seed-corrected z-score is -2.16.
Sequence UACGUACUCAUUCUUCAGG against CMC2 yielded a seed-corrected z-score of -0.986.
The result for ACUGUUAUCAGGAAAGUCC against PLCB2 reads -0.539; that for UUCUCUUCUUUAGUCAGUG against SKA2P1, -2.33; that for UGACUGUCUUGCGUAUUUC against TTC21A, 0.856.
To UCAGGAUCAAGCAUGUUCC against LOC645177 belongs -0.115; to UGUGCAUGCACAGAGAAGC against NFE4, -1.58.
The sequence UAACUUUGUCUUUGGAUUC against SETD9 had a seed-corrected z-score of 1.15.
The result for UACAUAGAAGGUGUUGGGC against CD81 reads 0.0377; that for UUUUCAAACAGGUAACAGC against ATM, 0.359.
UUGUUUGCAGGAAGGGAGG against LOC643770 had a seed-corrected z-score of -0.34.
The result for UGCAUUCCGGCUGUGAUCG against LINC00152 reads -0.804.
For the sequence UCCAGUUUUCGGAUCUUCC against MRPL40, the seed-corrected z-score was -2.5.
Sequence AAGGAUACCAUCAUGUAGC against FZD3 returned a seed-corrected z-score of 0.547.
UAAAUGUACCGUUUAAACC against LOC647481 came in with a seed-corrected z-score of 0.567.
To UGUUGUAGGAAUAGCCUGG against PITX2 belongs -2.28; to UAUAGAGGAAAGCUAUGCC against ERCC6L, 0.528.
The result for UCGUCUAAAACCAGGAUGC against ABCC3 reads -0.496.
The sequence UACUGGUCUAGGAGGUAUG against ERRFI1 came in with a seed-corrected z-score of -0.314.
Take UUUCUUAGGGAACCAGUUG against TAGLN2: the seed-corrected z-score was -0.282.
To UCGAUGUACACUUUGAGGC against B3GNT8 belongs 0.222.
UUUGCUCUCAUUCUCCGCA against SF3B5 yielded a seed-corrected z-score of -3.03.
Sequence UAGUUGGUUAAAUUGGACC against TEKT3 displayed a seed-corrected z-score of -0.0576.
To UUCCGGGCAGCAAUAAUGG against PGM5 belongs -0.0662; to UAUUCGAGCGCAGUGCUGG against C10orf67, -0.133; to UACCCAUACGGAGUAGCGA against ASMTL, -0.0723.
To UAUAACAGCAGUAUCUGUC against TMEM215 belongs 0.183; to UCUCUGUACCCAACUCCGC against ZNF212, -0.31.
The sequence UUCGCAUUGCUUCUAACUC against UACA had a seed-corrected z-score of 0.538.
To UCCCUAACAAAGCAUGUAC against ISL1 belongs -0.138; to “AUAGCUGUGAGACAUCAGG against PRCD”, -2.08; to UCAGGUAUCUGAGAAUCUC against APOBEC3B, -0.83.
Consider UGAGGUACUCGCUUUCCUG against TCTE1, for which the seed-corrected z-score amounted to -0.587.
The result for AAAGCGAGCACUGCGGAUC against CCDC102A reads -0.304; that for AGUGGGUAGAUUCCAUUCC against NRBP2, -2.82.
The result for UCCCAAGUCGCUCAAGUUC against LOC389834 reads 0.29.
In turn, AUACGUGUUCUCAAUGAUC against RNF121 registered a seed-corrected z-score of 0.696.
For GAGCCGAACACCACUAUGG against SYNGR1, the seed-corrected z-score was -0.617.
In the case of AAUCUUCAAACAGCCGCUC against CHRNA3, the seed-corrected z-score was -2.52.
AUACUCCACACCACAAAGC against LTB4R registered a seed-corrected z-score of 0.354.
To AGAGUUCAAAUGUAUUGUC against KLHL21 belongs -1.34.
The result for UGACAUGUCCUCAACAUCA against TMEM91 reads -1.41; that for UUCUUGUACUGCACCAUCU against PHLDA1, 2.51.
Regarding AUCUCUUCCACUUCCGAGG against SMARCB1, the seed-corrected z-score is -2.19.
UUGAUAUUUGUGAAUCUCC against FERMT1 displayed a seed-corrected z-score of -0.474.
To AAUAUGUCGUUGUAAGUGC against ZNF644 belongs -0.209.
